Pf apPOL block: Pf-apPOL DNA polymerase inhibition. Recombinant Pf-apPOL, molecular beacon fluorescence, 1.5 h. inhibition, % at 10 µM. 0.25% of 210,000 active. AID 1794808
mHTT-CaM PPI inh: disrupts binding of mutant huntingtin to calmodulin; 3.6% of 190,000 active; AID 1671202; AlphaScreen His-mHTT/GST-CaM binding, luminescence; inhibition, % at 15 µM;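 note: 0% = both proteins with DMSO and 100% = one protein alone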
The depositor's hits bear a star; nt = no result given; ! = repeats disagree. Shown is part of a subset that was picked to be rich in hits. Cut-off read from the data, not from the text of the source: active = inhibition above about 50%; inactive = the rest.

SMILES	Pf apPOL block	mHTT-CaM PPI inh
COc1ccc(NC(=O)c2nn(-c3ccccc3OC)c(=O)c3ccccc23)cc1Cl	-2	4
Cc1ccccc1CNc1ccc2cn[nH]c2c1	-4	62*
CCCN(C)C(=O)c1nn(C)c2c1COc1ccccc1-2	-2	0
CC1(C)CC(=O)C2=C(C1)Nc1ccccc1N(C(=O)C(F)(F)F)C2c1cccc(O)c1 (centres undefined)	-8	4
CCSc1nnc(NC(=O)CSc2nnc(CNC(=O)c3ccco3)o2)s1	5	-9
COc1cccc(C2Oc3c(OC)cccc3C3CC(c4ccc(C)o4)=NN32)c1 (centres undefined)	-16	57*
CN(C)CCNC(=O)C1CCN(c2nc3ccc(-c4ccsc4)nc3s2)CC1	4	66*
O=C(c1ccc(N=Cc2c(O)cccc2Cl)cc1)N1CCCCC1	-2	6
Cc1ccc(C(=O)N2CCC(CCNS(=O)(=O)c3cccc4cccnc34)CC2)cc1	-1	62*
O=C(O)CC(NS(=O)(=O)c1cccc2c1C(=O)c1ccccc1C2=O)c1ccccc1 (centres undefined)	0	11
CSc1nnc2c(n1)OC(c1ccncc1)Nc1ccc(Br)cc1-2 (centres undefined)	-5	54*
CCC(=O)NCCc1csc(C2CCN(C(=O)Nc3ccccc3)CC2)n1	-2	-7
COc1ccccc1N1CCN(C(=O)c2sc3cccc(F)c3c2OC)CC1	-8	78*
O=C(Nc1ccc(S(=O)(=O)Nc2cccc(Cl)c2Cl)cc1)c1ccc([N+](=O)[O-])cc1	-7	62*
O=C1C=CC(=NS(=O)(=O)c2cccc(C(=O)O)c2)C=C1	59*	58*
Nc1cccc2ccc(-c3cnc4ccccc4c3)nc12	-1	57*
CC1CCN(C(=O)c2cc(C(C)C)n3nccc3n2)CC1	-4	-5
C=CCOc1c(Br)cc(C=C2C(=O)NC(=O)NC2=O)cc1OCC	-8	-2
CCn1cc(CN2CCC(C(=O)NCc3ccc(N(C)C)cc3)CC2)c2cc(OC)ccc21	-2	56*
Cc1ccc(S(=O)(=O)N(CC(=O)NCc2cccnc2)Cc2ccc(Cl)c(Cl)c2)cc1	-4	54*!
COc1ccc(C=C2Oc3cc(OC(C)=O)ccc3C2=O)cc1OC	-1	-2
O=C(c1ccncc1)N1CCCC2(C1)Nc1ccccc1NC2=NCc1ccccc1 (centres undefined)	0	24
CSc1ccc(N2CC(c3nnc(NC(=O)Cc4cccs4)o3)CC2=O)cc1 (centres undefined)	-3	14
CC1Cc2nc(SCC(=O)N3CCc4ccccc43)n(Cc3ccccc3)c(=O)c2S1 (centres undefined)	-3	6
O=C(Nc1cccc(-c2nc3ccccc3[nH]2)c1)c1ccc([N+](=O)[O-])cc1	2	84*!
SMILES	Pf apPOL block	mHTT-CaM PPI inh
Cc1ccc2nc(-c3cc(N=Cc4cccc([N+](=O)[O-])c4)ccc3O)[nH]c2c1	4	55*
Cc1cccc(-n2cc(C3CCN(C(=O)NCc4ccco4)CC3)cn2)c1	-3	24
COc1ccc(OC)c(NC(=O)CCN2C(=O)c3ccncc3C2=O)c1	2	0
Cc1cc(Nc2ccc(C(N)=O)cc2)n2nc(C)c(-c3ccccc3)c2n1	-6	74*
Cc1ccc(C)c(C2=NN(C(=O)CN3CCOCC3)C(c3ccccc3C)C2)c1 (centres undefined)	-4	85*
Cc1onc(-c2ccccc2Cl)c1C(=O)Nc1ccc(F)c([N+](=O)[O-])c1	-5	23
CCC(C(=O)O)N1C(=O)C(=Cc2ccc(O)c(OC)c2)SC1=S (centres undefined)	-36	32
CN1C(=O)c2cccnc2Sc2cc(C(=O)NCc3cccc(Cl)c3)ccc21	-15	52*
Cc1ccc(CNC(=O)C2(C)CCCN(C(=O)Nc3cccc(Cl)c3)C2)cc1 (centres undefined)	-3	-3
O=C(Nc1ccccc1C(F)(F)F)NC1CCN(c2ccccc2)C1=O (centres undefined)	-5	-6
CCC(Sc1ccccn1)C(=O)Nc1ccc(C(C)=O)cc1 (centres undefined)	8	-6
COc1ccc(C=C2Oc3cc(OC)ccc3C2=O)cc1	4	-8
COc1ccc(CNC(=O)C2CC(=O)N(CCc3c[nH]c4ccc(F)cc34)C2)cc1 (centres undefined)	-4	18
COC(=O)c1ccc(NC(=O)CSc2nnc(CN3CCOCC3)o2)cc1	-11	-20
CCOC(=O)N1CCN(C(c2ccc(SC)cc2)c2c(O)cc(C)n(CC)c2=O)CC1 (centres undefined)	11	69*
COc1cccc(C2CC(c3cccc(C)c3)=NN2C(=O)CN2CCOCC2)c1 (centres undefined)	-3	46
CCOC(=O)c1ccc(Oc2coc3c(CN4CCCCC4)c(O)ccc3c2=O)cc1	-4	-1
O=C(Nc1ccc(F)c(Cl)c1)N1CCn2cccc2C1Cc1ccccc1 (centres undefined)	2	100*
CCCc1ccc(Oc2c(-c3ccc(O)cc3O)n[nH]c2C)cc1	-3	80*
COCCCNC(=O)c1cc2c(=O)n3cc(C)ccc3nc2n(C2CCCC2)c1=N	4	-1
O=[N+]([O-])c1cccc(/C=C/c2nc(C=Nc3ccc(O)cc3)c(O)o2)c1	5	50*
Cc1cccc(NC(=O)c2cncc(Br)c2)c1C	-17	-4
COc1ccc(C(=O)N2CCCC(c3cccc(C(=O)NC4CC4)c3)C2)cc1 (centres undefined)	-1	4
COc1ccc2c(c1)CN(c1ccc(Br)cc1)CO2	-4	46
O=C(Nc1nnc2ccccn12)c1ccc(F)cc1	-8	24
SMILES	Pf apPOL block	mHTT-CaM PPI inh
N#C/C(=C\c1c[nH]c2ccccc12)c1[nH]nc(N)c1C#N	1	54*
O=C(CN(c1ccc(F)cc1)S(=O)(=O)c1cccnc1)NCCc1ccccc1	-8	-1
O=C(Nc1cc(-c2cccs2)nn1CCO)C1c2ccccc2Oc2ccccc21	-4	58*
COc1ccccc1C(=O)N/C(=C/c1ccc2c(c1)OCO2)C(=O)NCCCC(=O)O	-5	-2
CC(C)C(=O)N1CCc2c(nc3cc(-c4ccccc4Cl)[nH]n3c2=O)C1	-1	12
COc1cccc(C(=O)Oc2coc(CSc3nccc(C)n3)cc2=O)c1OC	-6	34
Cc1ccc(-c2nc(C)c(C(=O)N3CCC(C(C)C(=O)NCCN(C)C)CC3)s2)cc1 (centres undefined)	8	3
O=C(O)CC(C(=O)O)n1nc(-c2ccccc2)cc1-c1ccccc1 (centres undefined)	96*	1
COc1ccc(OC)c(-c2cn3ccn(-c4cccc(Cl)c4)c(=O)c3n2)c1	-4	5
COc1ccc2c(c1)c(=O)oc1cc3occ(-c4ccc(Cl)cc4)c3cc12	1	5
O=C(Nc1ccc(F)cc1)N1CC2CCCN2c2ccccc21 (centres undefined)	4	14
CCCCS(=O)(=O)N1CCCC(c2nc(CNC(C)=O)cs2)C1 (centres undefined)	-4	-3
COc1ccccc1NC(=O)c1c(NCc2cccc(F)c2)sc2c1CCC2	-17	63*
Cc1nc(CC(=O)NC2CCc3[nH]c4c(Cl)cccc4c3C2)c(C)s1 (centres undefined)	-12	95*
Cc1noc(-c2cccc(F)c2)c1C(=O)NC1CCc2ccccc21 (centres undefined)	-6	-8
O=C(c1ccc(Cl)cc1)N1N=C(c2ccc(Cl)cc2)CC1(O)C(F)(F)F (centres undefined)	-5	-2
CCC(C)NC(=O)C1CCN(c2nc3cc(Cl)ccc3s2)CC1 (centres undefined)	-11	-1
O=C(CNC(=O)c1c[nH]c2ccccc12)NCc1cccs1	-10	-20

High-throughput results: PubChem BioAssay, University of Kansas High Throughput Screening Laboratory
